Here are results for nine molecules from PubChem BioAssay (NCI).

Common to all, as to test: NCI-60 one-dose screen, 48 h (100 = growth as untreated, 0 = no growth, -100 = all killed)
One experiment concerns RPMI-8226 leukemia. The conditions noted are these: 10 µM unless noted.
For the next experiment, the system named is OVCAR-8 ovarian. As to conditions: 10 µM unless noted.
A further experiment relates to OVCAR-5 ovarian. As to conditions: 10 µM unless noted.
Another experiment concerns OVCAR-4 ovarian. The conditions noted are these: 10 µM unless noted.
The subject of another experiment is SK-OV-3 ovarian. The conditions noted are these: 10 µM unless noted.
The next experiment concerns IGROV1 ovarian. As to conditions: 10 µM unless noted.
Another experiment concerns OVCAR-3 ovarian. The conditions noted are these: 10 µM unless noted.
A further experiment deals with HS 578T breast. The conditions noted are these: 10 µM.
The next experiment has as its system NCI/ADR-RES ovarian. As to conditions: 10 µM unless noted.
A further experiment has as its system T-47D breast. The conditions noted are these: 10 µM unless noted.
In a further experiment the test system is BT-549 breast. As to conditions: 10 µM unless noted.
The test system of a further experiment is MDA-MB-435 melanoma. As to conditions: 10 µM unless noted.
In the next experiment the test system is SW-620 colon. As to conditions: 10 µM unless noted.
For the next experiment, the system named is MCF7 breast. As to conditions: 10 µM unless noted.
Another experiment has as its system HCT-116 colon. As to conditions: 10 µM unless noted.
Another experiment relates to SR leukemia. The conditions noted are these: 10 µM unless noted.
A further experiment has as its system HCC-2998 colon. The conditions noted are these: 10 µM unless noted.
For another experiment, the system named is KM12 colon. The conditions noted are these: 10 µM unless noted.

Compounds without any hit were thinned out: in the full panel of roughly 83,000, 20% have a hit.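 Cells were grown in 96-well plates and exposed to the test compound at a single concentration for 48 hours; results are reported as percent growth, with values below 10 considered active.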 A number with no mark means an inactive call. Active and inactive are the calls of the source.

With `COc1ccc2c(c1)N(CCO)C1=C(C(=O)OC1)C2c1cccc(Br)c1` (stereo unspecified), the growth in the experiment on RPMI-8226 leukemia is 18.5%; in the experiment with OVCAR-8 ovarian, 14.6%; in the experiment with OVCAR-5 ovarian it was 32.1%; with OVCAR-4 ovarian, 52.6%; in the experiment on SK-OV-3 ovarian it was 28.5%; with IGROV1 ovarian, 11.2%. Moreover, the growth with OVCAR-3 ovarian was -51.6% (active); in the experiment with HS 578T breast it was 10.7%; with NCI/ADR-RES ovarian, 10.7%; with T-47D breast, 72%; with BT-549 breast, 15.9%; in the experiment on MDA-MB-435 melanoma it was -51% (active). Besides, the growth was 22.5% with SW-620 colon, 16.1% in the experiment on MCF7 breast and 3.89% (active) in the experiment on HCT-116 colon.

Turning to `O=C1c2ccccc2C(=O)c2c1oc1ccc3ccccc3c21`, the growth in the experiment on SR leukemia was 60.8%; in the experiment with OVCAR-8 ovarian, 88.2%; with OVCAR-5 ovarian it was 130%; with OVCAR-4 ovarian, 34.1%; in the experiment on SK-OV-3 ovarian it was 114%; in the experiment on IGROV1 ovarian, 80.2%. The growth is 39.4% in the experiment with OVCAR-3 ovarian; 85.7% with HS 578T breast; 23.5% with T-47D breast; 70.2% with BT-549 breast; 91.3% in the experiment on MDA-MB-435 melanoma; 91.6% in the experiment with SW-620 colon. Moreover, the growth with MCF7 breast is 21.8%; in the experiment on HCT-116 colon, 62.2%; in the experiment with HCC-2998 colon it was 99%; in the experiment on KM12 colon it was 61.6%.

As to `CCCCCCCCNC(C)C(O)c1ccc(SC(C)C)cc1` (stereo unspecified), the growth is -55% (active) in the experiment with SR leukemia; -5.31% (active) with OVCAR-8 ovarian; 63.9% with OVCAR-4 ovarian; 83.9% in the experiment with SK-OV-3 ovarian; 18.8% in the experiment with IGROV1 ovarian; -83% (active) in the experiment with OVCAR-3 ovarian. Also, the growth in the experiment with HS 578T breast was 49.2%; in the experiment on NCI/ADR-RES ovarian it was 47.8%; in the experiment with T-47D breast it was 49.6%; in the experiment with BT-549 breast, 59.9%; with MDA-MB-435 melanoma, -40.8% (active); with SW-620 colon, -63.6% (active). For the same molecule, the growth was 54% in the experiment with MCF7 breast, -96.9% (active) in the experiment on HCT-116 colon, -80.4% (active) in the experiment with HCC-2998 colon and -72.1% (active) with KM12 colon.

For the molecule `CC(C)CC(NC(=O)OCC1c2ccccc2-c2ccccc21)C(=O)O` (stereo unspecified), the growth is 101% in the experiment on RPMI-8226 leukemia; 122% in the experiment with OVCAR-8 ovarian; 101% with OVCAR-5 ovarian; 102% with OVCAR-4 ovarian; 95% with SK-OV-3 ovarian; 91% in the experiment on IGROV1 ovarian. Moreover, the growth was 115% in the experiment on OVCAR-3 ovarian; 115% with HS 578T breast; 107% in the experiment on NCI/ADR-RES ovarian; 95.8% with T-47D breast; 97% in the experiment on BT-549 breast; 93.7% with MDA-MB-435 melanoma. The growth is 116% in the experiment with SW-620 colon; 89.4% in the experiment with MCF7 breast; 103% with HCT-116 colon; 112% in the experiment with HCC-2998 colon; 106% in the experiment on KM12 colon.

In the case of `C#CC[C@@H]1C[C@]2(C)[C@H]3CC=C4[C@H]5[C@@H](C)[C@H](C)CC[C@]5(C(=O)NCCCN5CCN(CCCN)CC5)CC[C@@]4(C)[C@]3(C)CC[C@H]2C(C)(C)[C@H]1OC(C)=O`, the growth in the experiment with SR leukemia was -5.62% (active); in the experiment with OVCAR-8 ovarian it was -58.3% (active); in the experiment on OVCAR-5 ovarian, 29.4%; in the experiment with SK-OV-3 ovarian, 115%; in the experiment with IGROV1 ovarian, -60.5% (active); with OVCAR-3 ovarian, -73.7% (active). Also, the growth is -25.3% (active) with HS 578T breast; 61.7% in the experiment on NCI/ADR-RES ovarian; -3.81% (active) in the experiment on BT-549 breast; -74.2% (active) in the experiment on MDA-MB-435 melanoma; -75.8% (active) in the experiment on MCF7 breast; -83.9% (active) in the experiment on HCT-116 colon. The results for the growth in the experiment with HCC-2998 colon and with KM12 colon were -34.1% (active) and 1.28% (active), respectively.

For `NCCCOc1cc2ccccc2cc1C(=O)NCCCOc1cc2ccccc2cc1C(=O)Nc1ccc(Cl)cc1O`, the growth in the experiment on RPMI-8226 leukemia was -18.3% (active); with OVCAR-8 ovarian it was -57.6% (active); with OVCAR-5 ovarian it was -92.5% (active); in the experiment on OVCAR-4 ovarian, -77.4% (active); in the experiment with SK-OV-3 ovarian, -80.4% (active); in the experiment on IGROV1 ovarian, -31.6% (active). Also, the growth with OVCAR-3 ovarian is -31.2% (active); with HS 578T breast, 14.5%; in the experiment with NCI/ADR-RES ovarian, 29.2%; in the experiment on T-47D breast, -67.6% (active); in the experiment on BT-549 breast it was -39.8% (active); in the experiment on MDA-MB-435 melanoma, -85.5% (active). The growth in the experiment on SW-620 colon was -73.9% (active); with MCF7 breast, -93.5% (active); with HCT-116 colon, -85.8% (active).

For `Nc1ccc(C(OC(=O)c2cc3ccccc3c(Cc3c(O)c(C(=O)OC(c4ccc(N)cc4)(c4ccc(N)cc4)c4ccc(N)cc4)cc4ccccc34)c2O)(c2ccc(N)cc2)c2ccc(N)cc2)cc1`, the growth in the experiment on SR leukemia was 13.1%; with OVCAR-8 ovarian, 13.5%; in the experiment with OVCAR-5 ovarian it was 38.8%; with SK-OV-3 ovarian it was 15.7%; with IGROV1 ovarian, 47.4%; in the experiment with OVCAR-3 ovarian it was -14.3% (active). The growth in the experiment on HS 578T breast is -18.4% (active); in the experiment with NCI/ADR-RES ovarian it was 57.1%; with T-47D breast, 17.2%; with BT-549 breast it was -4.24% (active); in the experiment on MDA-MB-435 melanoma it was 6.93% (active); in the experiment on SW-620 colon, 15.9%. Further, the growth in the experiment on MCF7 breast is 9.51% (active); with HCT-116 colon it was 8.88% (active); with HCC-2998 colon, 9.42% (active).

For the molecule `O=C(NCCNC(=O)c1cc(S(=O)(=O)NCCc2ccccc2)c(O)c(O)c1O)c1cc(S(=O)(=O)NCCc2ccccc2)c(O)c(O)c1O`, the growth in the experiment on RPMI-8226 leukemia was 79.5%; in the experiment on OVCAR-8 ovarian it was 40.2%; with OVCAR-5 ovarian, 82.3%; with OVCAR-4 ovarian, 62.3%; with SK-OV-3 ovarian, 33.1%; in the experiment with IGROV1 ovarian it was 31.5%. Also, the growth is 19.7% in the experiment on OVCAR-3 ovarian; 52.2% in the experiment on HS 578T breast; 76.1% with NCI/ADR-RES ovarian; 84.1% in the experiment with T-47D breast; 48.8% in the experiment on BT-549 breast; 35.2% in the experiment with MDA-MB-435 melanoma. In addition, the growth with SW-620 colon is 54.7%; in the experiment with MCF7 breast, 34.9%; with HCT-116 colon it was 33.5%; in the experiment with HCC-2998 colon, 38.6%; in the experiment on KM12 colon, 34.1%.

Consider `CC1=C(C(=O)Nc2ccc(F)cc2)C(c2ccc(C)cc2)C2=C(CC(C)(C)CC2=O)N1` (stereo unspecified), for which the growth with RPMI-8226 leukemia is 99.2%; with OVCAR-8 ovarian, 98.3%; in the experiment with OVCAR-5 ovarian it was 93.1%; with OVCAR-4 ovarian it was 90.8%; with SK-OV-3 ovarian, 100%; in the experiment with IGROV1 ovarian, 104%. The growth in the experiment on OVCAR-3 ovarian is 92.7%; with HS 578T breast, 77.4%; with NCI/ADR-RES ovarian, 89.9%; in the experiment with T-47D breast, 85.2%; with BT-549 breast it was 97.2%; with MDA-MB-435 melanoma, 94.9%. Moreover, the growth was 81.9% with SW-620 colon, 91.1% in the experiment on MCF7 breast, 96.3% in the experiment on HCT-116 colon and 107% in the experiment on HCC-2998 colon.
